From PubChem BioAssay
This is a sample that favours compounds with a hit; in the whole collection about 8.1% have one here.
MCF10A rerep – induces DNA re-replication in MCF 10a normal breast cells; 350,000 tested, 2.9% active; Potency, µM (highest dose often 46.1 µM), inactives show at the top dose activity, positive = re-replication, actives largely listed as activators; MCF 10A DNA re-replication, Hoechst nuclear intensity, 48 h; further: % of control where 0% means no effect; nearly all actives have a fitted effect of over 50% in size
KB-3-1 tox – kills parental KB-3-1 adenocarcinoma cells | KB-3-1 viability, CellTiter-Glo ATP luminescence, 72 h | Potency, µM (doses to about 46.1 µM), most hits filed as cytotoxic | 400,000 tested, 1.4% active; further: on the % scale 0 is the no-effect control and ±100 the full control effect; nearly all actives have a fitted effect of over 60% in size
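Cells are dispensed, compounds pinned in, plates held at 37 °C for 72 h, then CellTiter-Glo is added and luminescence read after 10 minutes. Cell line: parental KB-3-1 in phenol-red-free DMEM, 10% FBS.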
SW480 rereplic – induces DNA re-replication in SW480 colon adenocarcinoma cells. SW480 DNA re-replication, Hoechst DNA content imaging, 48 h. Potency, µM (highest dose often 46.1 µM), inactives show top-dose re-replication activation, hits mostly activators. 340,000 tested, 1.8% active; further: % of control where 0% means no effect; nearly all actives have a fitted effect of over 55% in size
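Compounds, transferred as 23 nL by pin tool, were incubated with cells for 48 hr; DNA content per nucleus was then quantified by Hoechst staining and fluorescence plate imaging.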
KB-V1 MDR tox – KB-V1 MDR subline cytotoxicity. Potency, µM (doses to about 46.1 µM), most hits filed as cytotoxic. KB-V1 MDR cells viability, CellTiter-Glo, 72 h. AID 1347076. 400,000 tested, 3.4% active; further: on the % scale 0 is the no-effect control and ±100 the full control effect; nearly all actives have a fitted effect of over 60% in size
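In this primary screen, KB-V1 cells overexpressing P-gp are incubated with library compounds (lowest to highest concentration) for 72 h at 37 degrees C before a luminescent ATP viability read.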
ELG1 DNA repair – inhibitors of ELG1-dependent DNA repair in HEK293T cells; HEK293T ELG1-luciferase reporter, luminescence, 16 h; DNA damage induced by 5-fluorouridine; AID 504467; Potency, µM (titrated, usually from 46.1 µM), inactives show at the top dose activity change, negative = inhibition, usual class: inhibitors; 330,000 tested, 2.3% active; further: on the % scale 0 is the no-effect control and ±100 the full control effect; nearly all actives have a fitted effect of over 55% in size
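DMSO vehicle served as the neutral condition. Each well held 2,000 cells given 5-fluorouridine plus compound; after 16 hr at 37 °C/5% CO2, ONE-Glo was added and luciferase measured 30 min later.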
The depositor's hits bear a star; [ ] = dose if it differs, or a comment. The call rests on the fitted dose curve; in most records, active means well fitted curve in the direction sought with a large enough effect; inconclusive means small, poorly fitted or top-dose-only effect, or another doubt; inactive means no such curve, though single readings can be large; an effect the other way counts as inactive or inconclusive. Potency means the concentration at half of the fitted maximal effect.

What do the screens show for `COc1ccc(N(C)S(=O)(=O)c2cccc(C(=O)N3CCN(Cc4ccc5c(c4)OCO5)CC3)c2)cc1`?
MCF10A rerep: inconclusive; KB-3-1 tox: inactive; SW480 rereplic: 2%; KB-V1 MDR tox: inconclusive; ELG1 DNA repair: -21%

Results for CC(C)(C)OC(=O)N1CC=C2C(C#N)=C(N)C(C#N)(C#N)C(c3cccs3)C2C1 (configuration not stated) ?
MCF10A rerep: inconclusive; KB-3-1 tox: inactive; SW480 rereplic: 7%; KB-V1 MDR tox: 9.2µM*; ELG1 DNA repair: -22%

What do the screens show for `CC(C)NC(=O)N(C)C[C@H]1Oc2c(NC(=O)Nc3ccc(C(F)(F)F)cc3)cccc2C(=O)N([C@H](C)CO)C[C@@H]1C`?
MCF10A rerep: 12%; KB-3-1 tox: inactive; SW480 rereplic: -39%[9.22 µM]; KB-V1 MDR tox: inconclusive; ELG1 DNA repair: -20%

Results for C=CC(C)(O)CC/C=C(\C)CCC=C(C)C (configuration not stated) ?
MCF10A rerep: 13%; SW480 rereplic: 5%

What do the screens show for `O=C(NC1CC1)c1sc2cc(Cl)ccc2c1Cl`?
MCF10A rerep: 6%; KB-3-1 tox: inactive; SW480 rereplic: -2%; KB-V1 MDR tox: inconclusive; ELG1 DNA repair: inconclusive

Results for NC(=O)CSc1nc2ccc([N+](=O)[O-])cc2[nH]1 ?
MCF10A rerep: -1%; KB-3-1 tox: inactive; SW480 rereplic: -3%; KB-V1 MDR tox: inactive; ELG1 DNA repair: -3%

How did Cc1ccc2c(c1C)C(=O)C(=O)N2 do in these assays?
MCF10A rerep: -3%; KB-3-1 tox: inactive; SW480 rereplic: 3%; KB-V1 MDR tox: inactive

How did CC(=O)c1ccc2c(c1)C1C=CCC1C(c1ccncc1)N2 (configuration not stated) do in these assays?
MCF10A rerep: -9%; KB-3-1 tox: inconclusive; SW480 rereplic: -2%; KB-V1 MDR tox: 23µM*; ELG1 DNA repair: inconclusive

What do the screens show for `CCc1nc(SCC(=O)NCCc2ccccc2)c2oc3ccccc3c2n1`?
MCF10A rerep: 9%; KB-3-1 tox: inactive; SW480 rereplic: 0%; KB-V1 MDR tox: 18µM*; ELG1 DNA repair: inconclusive

Results for Cc1ccc(-c2cc3nc(-c4ccccc4)cc(N4CCOCC4)n3n2)cc1 ?
MCF10A rerep: 16µM*; KB-3-1 tox: inactive; SW480 rereplic: inconclusive; KB-V1 MDR tox: inactive; ELG1 DNA repair: inconclusive

Results for O=C(O)c1cc(/C=C/c2ccc(N3CCOCC3)c([N+](=O)[O-])c2)nc2ccccc12 ?
MCF10A rerep: 3%; KB-3-1 tox: inactive; SW480 rereplic: -4%; KB-V1 MDR tox: inactive; ELG1 DNA repair: inconclusive

What do the screens show for `COc1cc(-c2nnc(-c3ccncc3)o2)ccc1OCc1ccccc1`?
MCF10A rerep: inconclusive; KB-3-1 tox: inactive; SW480 rereplic: -18%; KB-V1 MDR tox: inactive; ELG1 DNA repair: inconclusive

What do the screens show for `O=C(/C(=C/c1ccc(Cl)cc1)c1nc2ccccc2[nH]1)c1ccccc1`?
MCF10A rerep: 6.5µM*; KB-3-1 tox: 5.2µM*; SW480 rereplic: 5.2µM*; KB-V1 MDR tox: inconclusive; ELG1 DNA repair: inconclusive

Results for CC(=O)c1c(C)[nH]c(C(=O)NCc2ccccc2Cl)c1C ?
MCF10A rerep: 2%; KB-3-1 tox: inactive; SW480 rereplic: -11%; KB-V1 MDR tox: 23µM*; ELG1 DNA repair: 3%

What do the screens show for `Cc1nc(C(F)(F)F)ccc1C(=O)N1CCCCCC1(C)C(=O)NCC(C)C` (configuration not stated)?
KB-3-1 tox: inactive; KB-V1 MDR tox: inactive

Results for CC(=O)Nc1ccc(NC(=O)CC2(CC(=O)N3CCOCC3)CCCC2)cc1 ?
MCF10A rerep: 1%; KB-3-1 tox: inactive; SW480 rereplic: -1%; KB-V1 MDR tox: inactive; ELG1 DNA repair: 29%

What do the screens show for `CC(=O)N1CCc2cc(S(=O)(=O)NC(Cc3ccccc3)C(=O)Nc3ccc(Cl)cc3)ccc21` (configuration not stated)?
KB-3-1 tox: inactive; KB-V1 MDR tox: inconclusive

How did CN(C(=O)Cn1cnc2onc(-c3ccc(F)cc3)c2c1=O)c1ccccc1Cl do in these assays?
KB-3-1 tox: inactive; KB-V1 MDR tox: inactive

Results for Cc1cc(OCc2cc(C(=O)N(C)Cc3nonc3C)no2)cc(C)c1Cl ?
MCF10A rerep: inconclusive; KB-3-1 tox: inactive; SW480 rereplic: 24%; KB-V1 MDR tox: inconclusive; ELG1 DNA repair: -1%

How did COc1ccc(-n2ncc(C(=O)N3CCN(c4cc(C)ccc4C)CC3)c2C2CCN(C(=O)OC(C)(C)C)CC2)cc1 do in these assays?
KB-3-1 tox: inactive; KB-V1 MDR tox: inactive

What do the screens show for `O=C1N/C(=C/c2ccc(N3CCOCC3)o2)C(=O)N1c1ccccc1`?
MCF10A rerep: 3.7µM*; KB-3-1 tox: inactive; SW480 rereplic: 8.2µM*; KB-V1 MDR tox: inactive; ELG1 DNA repair: inconclusive

How did CC(=O)Nc1ccc(/C=C/c2ccncc2)cc1 do in these assays?
KB-3-1 tox: inconclusive; KB-V1 MDR tox: inactive

Results for CN(C)/C=C/C(=O)c1cccc(Cl)c1 ?
MCF10A rerep: 5.8µM*; KB-3-1 tox: inactive; SW480 rereplic: 0%; KB-V1 MDR tox: inactive; ELG1 DNA repair: inconclusive

What do the screens show for `O=C(O)c1cc(/C=C/c2ccc(N3CCOCC3)cc2)nc2ccccc12`?
MCF10A rerep: 7%; KB-3-1 tox: inactive; SW480 rereplic: 1%; KB-V1 MDR tox: 10µM*; ELG1 DNA repair: inconclusive

Results for COc1cccc(-n2c(=O)c3sc4ccccc4c3n(CC(=O)NC3CCCCC3)c2=O)c1 ?
KB-3-1 tox: inactive; KB-V1 MDR tox: inactive

Results for Cc1ccc(S(=O)(=O)CCC(=O)c2ccc(O)cc2O)cc1 ?
MCF10A rerep: 18µM*; KB-3-1 tox: inconclusive; SW480 rereplic: inconclusive; KB-V1 MDR tox: inactive; ELG1 DNA repair: 1%

What do the screens show for `COc1ccc(C2CC(O)(c3ccccc3)Oc3c(C)ccc(C)c32)cc1` (configuration not stated)?
MCF10A rerep: inconclusive; KB-3-1 tox: inconclusive; SW480 rereplic: inconclusive; KB-V1 MDR tox: inconclusive; ELG1 DNA repair: 1%

Results for COC(=O)[C@]12CCCCC=C1N(CCc1ccc(OC)c(OC)c1)C(=O)[C@H](CC(=O)NCCCN1CCCC1=O)C2 ?
KB-3-1 tox: inactive; KB-V1 MDR tox: inactive

Results for FC(F)C(F)(F)Oc1cccc(Nc2nccn3c(-c4ccc5ccccc5c4)cnc23)c1 ?
KB-3-1 tox: inconclusive; KB-V1 MDR tox: 10µM*

How did CCOC(=O)C1NN=C(C(=O)c2ccccc2)C1c1ccc(Cl)cc1 (configuration not stated) do in these assays?
MCF10A rerep: 8%; KB-3-1 tox: inactive; SW480 rereplic: -9%; KB-V1 MDR tox: inactive; ELG1 DNA repair: -5%

What do the screens show for `Cc1ccc(-c2nn(-c3ccccc3)cc2C(=O)Nc2cccc(S(=O)(=O)NC3=NCCC3)c2)cc1`?
KB-3-1 tox: inactive; KB-V1 MDR tox: inactive

What do the screens show for `O=S(=O)(N/N=C\c1ccc(-c2ccccc2Cl)o1)c1ccccc1`?
MCF10A rerep: inconclusive; KB-3-1 tox: inactive; SW480 rereplic: inconclusive; KB-V1 MDR tox: inactive; ELG1 DNA repair: 0%

How did CC(C)/C=C/C(=O)N1CCC(N2CCC(C(=O)NCC3CCCO3)CC2)CC1 (configuration not stated) do in these assays?
KB-3-1 tox: inactive; KB-V1 MDR tox: inactive

How did Cc1ccc(C)c(OCCC(=O)Nc2cccc(S(=O)(=O)N3CCCCC3)c2)c1 do in these assays?
MCF10A rerep: 13%; KB-3-1 tox: inactive; SW480 rereplic: -1%; KB-V1 MDR tox: 15µM*; ELG1 DNA repair: -15%
